Sampled rows, rich in hits. Any-hit rate of the full collection: about 21%.
NS1 inh: qHTS Assay for Inhibitors of Influenza NS1 Protein Function | actives 0.4% (n = 270,000) | Potency, µM (highest dose often 46.1 µM), inactives show at the top dose activity, positive = more growth; calls by dose curve; also: potency is read from the fitted curve at half-maximal effect; actives are rising curves; nearly all actives have a fitted effect of over 50% in size
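Recovery from NS1-induced slow growth read by OD600 in budding yeast switched to galactose assay medium (pH 6.0, -URA) at 1:100 dilution. Compound 23 nl per well; the matching strain lacking NS1 serves as control.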
Sm TGR inh: qHTS Assay for the Inhibitors of Schistosoma Mansoni Peroxiredoxins. purified TGR, DTNB reduction, TNB absorbance 405 nm. Potency, µM (series often up to 114 µM), without a hit: top-dose activity change, negative = inhibition, actives largely listed as inhibitors. actives 3% (n = 360,000). Schistosoma mansoni thioredoxin glutathione reductase (TGR), Q962Y6. AID 485364, 2010; also: potency is read from the fitted curve at half-maximal effect; % is scaled to controls: 0 for no effect and ±100 for the full control effect; nearly all actives have a fitted effect of over 60% in size
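Kinetic colorimetric format: TGR-catalysed, NADPH-driven DTNB reduction monitored via TNB absorbance. Enzyme dispensed at 20 nM; compound exposure 15 min at room temperature before reaction start.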
CHX counter: Cycloheximide Counterscreen for Small Molecule Inhibitors of Shiga Toxin | cell reporter, cycloheximide protein synthesis inhibition counterscreen | max response, % | actives 12% (n = 300,000) | AID 2314, 2010; in the data active = max response mostly above about 13%, no sharp cut-off; inactive = mostly below about 14%; also: read at 38.3 µM for the half of the compounds with a filed dose; 0% is about no effect
Shiga toxin inh: A qHTS for Small Molecule Inhibitors of Shiga Toxin | Vero cells, Shiga toxin protein synthesis inhibition reporter | inhibition, % at 38.7 µM | actives 9.2% (n = 290,000) | AID 2315, 2010; in the data active = inhibition mostly above about 28%, no sharp cut-off; inactive = mostly below about 43%; also: 0% is about no effect
Pf growth 96h: Primary qHTS for delayed death inhibitors of the malarial parasite plastid, 96 hour incubation; actives 6.9% (n = 320,000); Potency, µM (highest dose often 28.7 µM), for inactives: at the highest dose activity change, negative = inhibition, usual class: inhibitors; P. falciparum luciferase reporter growth, 96 h; AID 504834, 2011; also: potency is read from the fitted curve at half-maximal effect; % is scaled to controls: 0 for no effect and ±100 for the full control effect
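Two parasite generations (96 h, 37 C, 5% CO2) of compound exposure in infected erythrocytes (0.05% parasitemia, 2% hematocrit). Luciferase-reporter P. falciparum; decreased luminescence indicates inhibited growth, aimed at apicoplast-acting delayed death.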
Pf growth 48h: Primary qHTS for delayed death inhibitors of the malarial parasite plastid, 48 hour incubation. Potency, µM (top dose mostly 28.7 µM), without a hit: at the highest dose activity change, negative = inhibition, most hits filed as inhibitors. P. falciparum luciferase growth in erythrocytes, 48 h. actives 5.9% (n = 310,000); also: potency is read from the fitted curve at half-maximal effect; % is scaled to controls: 0 for no effect and ±100 for the full control effect
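Cell-based growth assay: transgenic P. falciparum expressing firefly luciferase, cultured in red cells within RPMI 1640 containing 0.5% w/v Albumax, 24 mM bicarbonate and gentamycin. A drop in luciferase activity indicates inhibition.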
The depositor's hits bear a star; ? = inconclusive; . = no result given; + = active, no number; [ ] = remark or other dose. Unless noted, calls follow the shape of the dose curve; as a rule, active = well fitted curve in the direction sought with a large enough effect; inconclusive = small, poorly fitted or top-dose-only effect, or another doubt; inactive = no such curve, though single readings can be large; an effect the other way counts as inactive or inconclusive.

SMILES	NS1 inh	Sm TGR inh	CHX counter	Shiga toxin inh	Pf growth 96h	Pf growth 48h
O=C(N/N=C/c1ccc([N+](=O)[O-])o1)c1ccc(O)cc1	-1%	10%	16	76	1µM*	1.7µM*
COc1ccc(CN(C)C(=O)c2cccc(NS(=O)(=O)c3ccccc3)c2)c(OC)c1	12%	-9%	3	-32	6%	5%
Cc1cc(C)nc(SCC(=O)NC2=NN=C(c3ccc(Br)cc3)CS2)n1	-48%	-16%	-3	-16	?	?
COc1cccc2cc(-c3nc4ccccc4o3)c(=O)oc12	.	5%	45*	106*	?	253%
CCOc1ccc(S(=O)(=O)NCCC(=O)NCCOc2ccccc2)cc1	.	-9%	.	.	-6%	?
CC(C)c1onc(C(=O)NCCc2ccccc2)c1[N+](=O)[O-]	.	45µM*	53*	82*	?	17%
CC[C@H](C)[C@H](NC(=O)CNC(=O)[C@H](CC(C)C)NC(=O)[C@H](CC(C)C)NC(=O)[C@H](CCC(N)=O)NC(=O)[C@H](CCC(N)=O)NC(=O)[C@H](CC(=O)O)NC(=O)[C@H](CCCCN)NC(=O)[C@H](CC(C)C)NC(=O)[C@H](Cc1ccc(O)cc1)NC(=O)[C@H](CCCNC(=N)N)NC(=O)[C@H](CCC(=O)O)NC(=O)[C@@H](NC(=O)[C@H](C)NC(=O)[C@H](CC(C)C)NC(=O)[C@@H](NC(=O)[C@@H](N)CCCNC(=N)N)[C@@H](C)CC)C(C)C)C(=O)N[C@@H](Cc1c[nH]c2ccccc12)C(=O)NCC(=O)N[C@@H](CS)C(=O)N[C@@H](CO)C(=O)O	.	.	1	-4	.	.
Fc1ccc(-c2cn3cc(C(F)(F)F)cc(Cl)c3n2)cc1	8%	-21%	28*	103*	118%	375%
CC(=O)c1c(O)c(C)c(-c2ccccc2)n(-c2ccccc2)c1=O	-2%	0%	-4	22	2%	9%
O=C(Nc1ccccc1)c1cnc[nH]1	2%	8%	30*	67*	27%	104%
CCOc1ccc(-c2cc(CCCC(=O)NCCc3ccc(Cl)cc3)no2)cc1	.	6%	.	.	.	.
COC(=O)c1ccccc1NC(=O)c1oc2ccc3c(c2c1C)C(=O)CC(C)(C)O3	.	3%	.	.	.	.
CCC(=O)N1CCc2cc(S(=O)(=O)N3CCN(C(=O)c4ccco4)CC3)ccc21	-5%	0%	6	14	-14%	?
O=c1c2ccccc2nc(/C=C/c2ccc(Cl)cc2)n1CCO	-7%	3%	9	5	?	-2%
CC(=O)Nc1cccc(-n2nnc(SCC(=O)c3ccccc3)n2)c1	-1%	?	49*	61*	101%	154%
Clc1ccc(OC2CCN(Cc3nc(CC4CC4)no3)CC2)cc1	-6%	-5%	0	-2	?	13%
C=CCN1C(=O)c2ccccc2NC1c1cc(Br)cs1 (stereo unspecified)	4%	-2%	-4	-8	?	10µM*
C#CCOCCOCCOCCNc1nc(N2CCN(C(=O)C(Cc3cc4ccccc4[nH]3)n3cc(C(N)C(C)CC)nn3)CC2)nc(N2CCN(C(=O)C(Cc3cc4ccccc4[nH]3)n3cc(C(N)C(C)CC)nn3)CC2)n1 (stereo unspecified)	-1%	-35%	-2	-8	4.1µM*	?
COC(=O)CSc1nc(C)cc(C)c1C#N	-5%	-9%	11	-19	?	27%
Cc1ccc(S(=O)(=O)N(CC(=O)Nc2ccccc2)C(=O)N2CCN(C)CC2)cc1	.	-5%	.	.	42%	5%
CCCCCCn1c(N)c(C(=O)NCCN2CCOCC2)c2nc3ccccc3nc21	-49%	?	-3	-4	?	9.3µM*
CCOC(=O)c1cc(S(=O)(=O)Nc2c(C)cc(C)cc2C)[nH]n1	.	1%	.	.	.	.
CCN(/N=C/c1ccc(Cl)cc1)c1cc(=O)n(C)c(=O)[nH]1	1%	2%	34*	+	?	1%
CC(C)(C)c1ccc(C(=O)Nc2nnc(SCC(=O)NCC3CCCO3)s2)cc1 (stereo unspecified)	5%	-13%	56*	110*	-53%	-1%
O=C(NNC(=S)NC(=O)c1ccco1)c1ccc(F)cc1	-99%	3%	10*	17	?	?
SMILES	NS1 inh	Sm TGR inh	CHX counter	Shiga toxin inh	Pf growth 96h	Pf growth 48h
Oc1ccc(-c2nc3ccccn3c2NCc2ccc3c(c2)OCO3)cc1	-19%	-6%	25*	15	?	-7%
CC(C)(C)c1ccc(-c2nc(SCC(=O)Nc3ccc(Cl)cc3)[nH]c(=O)c2C#N)cc1	.	0%	2	32	.	.
Cc1ccccc1CN(C)CC(=O)Nc1ccccc1-c1ccccc1	-17%	6%	-2	-5	9.3µM*	?
CCc1cccc2c(C(=O)COC(=O)c3ccccc3)c[nH]c12	1%	-10%	21*	76*	175%	199%
CCN(C(=O)Cn1cnc2ccccc2c1=O)C1CCS(=O)(=O)C1 (stereo unspecified)	.	0%	.	.	-11%	6%
CCOc1ccc(C(C)=O)cc1COC(=O)c1cc([N+](=O)[O-])ccc1N1CCOCC1	.	-35%	.	.	?	-5%
Cc1ccccc1CNC(=O)Nc1cccs1	7%	-23%	51*	66*	-17%	84%
O=[N+]([O-])/C(C(Cl)=C(Cl)Cl)=C(/Sc1ccccc1)N1CCCCC1	0%	28µM*	28	2	?	?
O=C(CCN1C(=O)S/C(=C\c2ccccc2)C1=O)N1CCCCC1	-3%	-7%	27*	75*	27%	-5%
Cn1c(=O)c2c(nc(N/N=C/c3cccs3)n2Cc2ccccc2)n(C)c1=O	-19%	2%	2	-5	10µM*	?
O=C1CCC(C(=O)N2CCN(c3cnccn3)CC2)CN1CCc1ccc(Cl)cc1 (stereo unspecified)	-6%	-7%	-3	-11	13%	-5%
CCC(C)c1ccc(N(CC(=O)NC(C)(C)C)C(=O)CNC(=O)c2cccs2)cc1 (stereo unspecified)	9%	-11%	4	10	16%	?
Cc1ccc(NS(=O)(=O)c2cc(C(=O)NCc3cccnc3)ccc2C)cc1	-15%	-1%	-3	9	8.3µM*	-20%
O=C(COc1ccc2c(c1)oc(=O)c1ccccc12)NCCN1CCOCC1	-21%	-13%	-2	-8	8%	8%
O=C1C2CCCN2C(c2cccc(Cl)c2)N1c1ccccn1 (stereo unspecified)	?	6%	-2	-21	2%	-1%
Cc1ccc(NC(=O)CCCC(=O)O)c(Br)c1	3%	2%	-4	-5	137%	-2%
Cn1cc(Cl)c(C(=O)NNC(=S)NC2CCCCC2)n1	-2%	1%	23*	54*	3%	19%
CCOC(=O)c1cc(-c2ccccc2C)n(CC2CC(c3cccc([N+](=O)[O-])c3)=NO2)n1 (stereo unspecified)	.	-13%	.	.	?	?
COc1cccc2cc(CC(=O)c3ccccc3)c(=O)oc12	5%	-17%	18	44*	6%	85%
Nc1nonc1C(=O)NCCNCc1ccccc1F	.	1%	.	.	.	.
Cc1ccc(N(C(=O)c2ccccc2Cl)C2=NC(C)CS2)c(C)c1 (stereo unspecified)	-4%	0%	9	10	15µM*	?
